This is a sample that favours compounds with a hit; in the whole collection about 21% have one here.
Pf growth 48h – Primary qHTS for delayed death inhibitors of the malarial parasite plastid, 48 hour incubation. P. falciparum luciferase growth in erythrocytes, 48 h. Potency, µM (series often up to 28.7 µM), for inactives: at the top dose activity change, negative = inhibition, hits mostly inhibitors. 5.9% of 310,000 active. AID 504832, 2011; active = well fitted inhibition curve with a large enough effect; inconclusive = small, poorly fitted or top-dose-only effect, or another doubt; inactive = no such curve, though single readings can be large or run the other way; note: potency is the fitted concentration of half-maximal effect; % is set by controls: 0 for no effect and ±100 for the full control effect
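First compound was added to culture medium, then infected red cells at 0.1% parasitemia and 2% hematocrit (final). After incubation at 37 C under 5% CO2, luciferase detection reagent was dispensed and light output recorded.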
SARS PLP yeast – qHTS of Yeast-based Assay for SARS-CoV PLP. S. cerevisiae expressing SARS-CoV PLpro, growth rescue. Potency, µM (top dose mostly 32.9 µM), without a hit: top-dose activity, positive = growth rescue, most hits filed as activators. 0.19% of 330,000 active. AID 485353, 2010; note: potency is the fitted concentration of half-maximal effect; 0% is about no effect; nearly all actives have a fitted effect of over 55% in size
Shiga toxin inh – A qHTS for Small Molecule Inhibitors of Shiga Toxin; Vero cells, Shiga toxin protein synthesis inhibition reporter; inhibition, % at 38.7 µM; 9.2% of 290,000 active; AID 2315, 2010; in the data active = inhibition mostly above about 28%, no sharp cut-off; inactive = mostly below about 43%; note: 0% is about no effect
NS1 function inh – qHTS Assay for Inhibitors of Influenza NS1 Protein Function; Potency, µM (top dose mostly 46.1 µM), inactives show at the highest dose activity, positive = more growth; 0.4% of 270,000 active; note: potency is the fitted concentration of half-maximal effect; actives are rising curves; nearly all actives have a fitted effect of over 50% in size
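A cell-based growth assay was used: compounds that relieve NS1-induced slow growth of budding yeast raise OD600. Assay medium was yeast nitrogen base with ammonium sulphate and -URA supplement, pH 6.0, with 2% galactose.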
CHX counter – Cycloheximide Counterscreen for Small Molecule Inhibitors of Shiga Toxin; cell reporter, cycloheximide protein synthesis inhibition counterscreen; 12% of 300,000 active; AID 2314, 2010; max response, %; in the data active = max response mostly above about 13%, no sharp cut-off; inactive = mostly below about 14%; note: read at 38.3 µM for the half of the compounds with a filed dose; 0% is about no effect
Pf growth 96h – Primary qHTS for delayed death inhibitors of the malarial parasite plastid, 96 hour incubation; P. falciparum luciferase reporter growth, 96 h; 6.9% of 320,000 active; Potency, µM (titrated, usually from 28.7 µM), without a hit: at the highest dose activity change, negative = inhibition, most hits filed as inhibitors; AID 504834, 2011; active = well fitted inhibition curve with a large enough effect; inconclusive = small, poorly fitted or top-dose-only effect, or another doubt; inactive = no such curve, though single readings can be large or run the other way; note: potency is the fitted concentration of half-maximal effect; % is set by controls: 0 for no effect and ±100 for the full control effect
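Luminescence readout: decreased luciferase signal marks inhibited growth of reporter-expressing P. falciparum in infected red cells (2% hematocrit, 0.05% parasitemia final), exposed to compound two generations (96 h, 37 C, 5% CO2).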
Active calls of the source: *. Unless noted, calls come from the whole dose curve.

What do the screens show for `O=C(Oc1ccc(Br)cc1C(=S)N1CCOCC1)c1ccc([N+](=O)[O-])cc1[N+](=O)[O-]`?
Pf growth 48h: 42%; SARS PLP yeast: -2%; Shiga toxin inh: 2; NS1 function inh: -15%; CHX counter: 1; Pf growth 96h: inconclusive

How did COc1ccc2[nH]c(=O)c(CN(Cc3cccnc3)C(=S)NCC3CCCO3)cc2c1 (configuration not stated) do in these assays?
Pf growth 48h: 0%; SARS PLP yeast: -1%; Shiga toxin inh: -8; NS1 function inh: -4%; CHX counter: 1; Pf growth 96h: inconclusive

What do the screens show for `Cc1cccc(S(=O)(=O)N(CC(=O)Nc2ccccc2C)Cc2ccco2)c1`?
SARS PLP yeast: -2%; Shiga toxin inh: 24; NS1 function inh: 2%; CHX counter: 11; Pf growth 96h: 12µM*

How did CCCN(CCC)C(=O)C[n+]1cccc(/C=N/O)c1 do in these assays?
Pf growth 48h: inconclusive; SARS PLP yeast: -3%; Shiga toxin inh: -10; NS1 function inh: -10%; CHX counter: -5; Pf growth 96h: inconclusive

How did CC(C)(C)C(=O)/C(=C/c1ccc(Cl)cc1)n1cncn1 do in these assays?
Pf growth 48h: 15µM*; SARS PLP yeast: -4%; Shiga toxin inh: -12; NS1 function inh: -48%; CHX counter: 3; Pf growth 96h: 136%

What do the screens show for `O=C(CNC(=O)c1ccccc1F)N/N=C/c1cc(Br)ccc1OC(=O)/C=C/c1ccco1`?
Pf growth 48h: 10µM*; SARS PLP yeast: -8%; Shiga toxin inh: 37; NS1 function inh: 30%; CHX counter: 2; Pf growth 96h: inconclusive

What do the screens show for `CCOc1ccccc1C(=O)NC1CCNCC1`?
Pf growth 48h: 0%; SARS PLP yeast: 0%; NS1 function inh: 13%; CHX counter: -3; Pf growth 96h: 13µM*

How did O=c1cc(CN2CCc3ccccc32)nc2sccn12 do in these assays?
SARS PLP yeast: -1%; Shiga toxin inh: -5; NS1 function inh: 14%; CHX counter: 0; Pf growth 96h: 4%

How did CC(C)(C)OC(=O)NCCCCCNC(=O)c1nc[nH]c1C(=O)N1CCN(C(=O)OC(C)(C)C)CC1 do in these assays?
Pf growth 48h: inconclusive; SARS PLP yeast: 8%; Pf growth 96h: inconclusive

Results for CC(=O)O[C@H]1C[C@@]2(C)[C@H](C[C@@H](O)[C@H]3[C@@]4(C)CC[C@@H](O)[C@@H](C)[C@H]4CC[C@@]32C)C1=C(CCC=C(C)C)C(=O)O ?
Pf growth 48h: -6%; Pf growth 96h: inconclusive

Results for Nc1cnccc1C(=O)O ?
Pf growth 48h: 21%; SARS PLP yeast: 1%; Shiga toxin inh: 18; CHX counter: -7; Pf growth 96h: 49%

Results for O=[N+]([O-])c1cc(Br)c(OCc2nnc(-c3ccccc3)o2)c(Br)c1 ?
Pf growth 48h: inconclusive; SARS PLP yeast: -2%; Shiga toxin inh: 8; CHX counter: 11; Pf growth 96h: -4%

What do the screens show for `O=[N+]([O-])c1cccc(C2CC(c3ccccc3)=NN2c2ccccc2)c1` (configuration not stated)?
Pf growth 48h: inconclusive; SARS PLP yeast: inconclusive; Shiga toxin inh: 55; NS1 function inh: -19%; CHX counter: 20*; Pf growth 96h: inconclusive

How did COc1cc(/C=C/C(=O)OCC(=O)Nc2ccc(S(N)(=O)=O)cc2)ccc1O do in these assays?
Pf growth 48h: inconclusive; SARS PLP yeast: 0%; Shiga toxin inh: -7; NS1 function inh: -1%; CHX counter: 28*; Pf growth 96h: inconclusive

How did CC(=O)N1CCN(C(=O)c2cc(=O)c3ccccc3o2)CC1 do in these assays?
Pf growth 48h: 12%; SARS PLP yeast: -2%; Shiga toxin inh: 43; NS1 function inh: 2%; CHX counter: 23; Pf growth 96h: 16%

What do the screens show for `COCCN1C(=O)c2cc(C(=O)Nc3ccc(OC)c(OC)c3)ccc2C1Nc1ccc(OC)c(OC)c1` (configuration not stated)?
Pf growth 48h: inconclusive; SARS PLP yeast: 0%; Shiga toxin inh: 16; CHX counter: 5; Pf growth 96h: -6%
